PubChem BioAssay (Tox21)
The source made the active and inactive calls. Unless noted, the call rests on the fitted dose curve.

Molecular target: KiSS-1 receptor (Homo sapiens) (UniProt Q969F8)
Assay: Human kisspeptin (KISS1R) small molecule agonists, calcium flux assay in KISS1R-HEK293 cells (AID 1920064; active means well fitted activation curve with a large enough effect in the repeat runs)
Details: KISS1R-HEK293, calcium flux fluorescence, agonist; series mostly up to 76.8 µM; activation: at the top concentration
In short: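 Concentration-response testing used 15 concentrations in triplicate on human KISS1R-expressing HEK293 cells. Calcium-dependent fluorescence (Ex/Em 480/540) was followed kinetically for 3 min after compound transfer.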
On the % scale 0 is the no-effect control and ±100 the full control effect.

Chain of KiSS-1 receptor (Homo sapiens) (Q969F8 whole entry, looked up): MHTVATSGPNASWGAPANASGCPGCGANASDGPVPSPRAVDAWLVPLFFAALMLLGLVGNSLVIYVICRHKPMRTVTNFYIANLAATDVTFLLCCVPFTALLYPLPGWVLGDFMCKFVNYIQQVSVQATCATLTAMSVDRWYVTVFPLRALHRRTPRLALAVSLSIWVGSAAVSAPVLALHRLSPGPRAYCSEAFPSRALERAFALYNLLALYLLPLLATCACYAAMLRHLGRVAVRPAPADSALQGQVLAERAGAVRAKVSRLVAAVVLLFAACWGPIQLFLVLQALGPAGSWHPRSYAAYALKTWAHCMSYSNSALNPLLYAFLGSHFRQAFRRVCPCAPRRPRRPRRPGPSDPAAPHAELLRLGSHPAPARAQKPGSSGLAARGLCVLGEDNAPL

Compound	activation
O=c1[nH]c(=O)n([C@H]2C[C@H](O)[C@@H](CO)O2)cc1I	-0.754% [at 35.3 µM] (inactive)
CC[N+](CC)(CC)CCOc1cccc(OCC[N+](CC)(CC)CC)c1OCC[N+](CC)(CC)CC	-0.393% [at 35.3 µM] (inactive)
C[N+]1(C)[C@@H]2CC(OC(=O)[C@H](CO)c3ccccc3)C[C@H]1[C@@H]1O[C@@H]12 (stereo partly drawn)	0.1% [at 35.3 µM] (inactive)
C[C@@H]1C[C@H]2[C@@H]3CCC4=CC(=O)C=C[C@]4(C)[C@@]3(F)[C@@H](O)C[C@]2(C)[C@H]1C(=O)CO	3.73% [at 35.3 µM] (inactive)
C[C@H]1C[C@H]2[C@@H]3CCC4=CC(=O)C=C[C@]4(C)[C@@]3(F)[C@@H](O)C[C@]2(C)[C@@]1(O)C(=O)COP(=O)(O)O	0.943% (inactive)
CCOC(=O)OC(C)OC1=C(C(=O)Nc2ccccn2)N(C)S(=O)(=O)c2ccccc21 (stereo not drawn)	-0.704% [at 35.3 µM] (inactive)
C[N+](C)(C)CC(O)CC(=O)[O-] (stereo not drawn)	3.1% [at 35.3 µM] (inactive)
Cc1cccc(C)c1OCC(C)N (stereo not drawn)	-1.14% [at 35.3 µM] (inactive)
CC1=NS(=O)(=O)c2cc(Cl)ccc2N1	0.597% [at 35.3 µM] (inactive)
CC(C)NCC(O)c1ccc(NS(C)(=O)=O)cc1 (stereo not drawn)	-0.737% (inactive)
CC[C@H]1OC(=O)[C@H](C)[C@@H](O[C@H]2C[C@@](C)(OC)[C@@H](O)[C@H](C)O2)[C@H](C)[C@@H](O[C@@H]2O[C@H](C)C[C@H](N(C)C)[C@H]2O)[C@](C)(OC)C[C@@H](C)C(=O)[C@H](C)[C@@H](O)[C@]1(C)O	3.26% (inactive)
CC[C@H]1OC(=O)[C@H](C)[C@@H](O[C@H]2C[C@@](C)(OC)[C@@H](O)[C@H](C)O2)[C@H](C)[C@@H](O[C@@H]2O[C@H](C)C[C@H](N(C)C)[C@H]2O)[C@](C)(O)C[C@@H](C)C(=O)[C@H](C)[C@@H](O)[C@]1(C)O	0.313% [at 35.3 µM] (inactive)
NCCCNCCSP(=O)(O)O	-1.03% [at 6.97 µM] (inactive)
NS(=O)(=O)c1cc2c(cc1Cl)NC(C(Cl)Cl)NS2(=O)=O (stereo not drawn)	0.444% [at 35.3 µM] (inactive)
CCOC(=O)[C@H](CCc1ccccc1)N[C@@H](C)C(=O)N1CCC[C@H]1C(=O)O	-1.29% [at 35.3 µM] (inactive)
COC(=O)[C@@H]1[C@H]2C[C@H]3c4[nH]c5ccccc5c4CCN3C[C@@H]2CC[C@@H]1O	0.612% [at 35.3 µM] (inactive)
Oc1cccc(O)c1O	-2.67% (inactive)
COc1cc(C(=O)NC2CCCNC2)cc(OC)c1OC (stereo not drawn)	-0.692% [at 35.3 µM] (inactive)
CCN[C@@H]1C[C@H](N)[C@@H](OC2OC(CN)=CCC2N)[C@H](O)[C@H]1O[C@H]1OC[C@](C)(O)[C@H](NC)[C@H]1O (stereo partly drawn)	-0.712% [at 0.29 µM] (inactive)
O=C(O)CCNC(=O)c1ccccc1	-0.283% [at 35.3 µM] (inactive)

Compound	activation
CN1CCN(C(c2ccccc2)c2ccccc2)CC1	-0.209% [at 35.3 µM] (inactive)
CCCN(CCC)C(=O)C(CCC(=O)O)NC(=O)c1ccccc1 (stereo not drawn)	-0.59% [at 35.3 µM] (inactive)
CNS(=O)(=O)Cc1ccc2[nH]cc(CCN(C)C)c2c1	8.62% [at 35.3 µM] (inactive)
CCN(CC)CCNC(=O)c1cc(S(C)(=O)=O)ccc1OC	2.08% [at 35.3 µM] (inactive)
CCOC(=O)[C@H](CCc1ccccc1)N[C@@H](C)C(=O)N1[C@H](C(=O)O)C[C@@H]2CCC[C@@H]21	-0.711% [at 35.3 µM] (inactive)
Nc1ccc(S(=O)(=O)NC(=O)c2ccccc2)cc1	-1.11% [at 35.3 µM] (inactive)
CN1CCN(c2c(F)cc3c(=O)c(C(=O)O)cn(CCF)c3c2F)CC1	-0.165% [at 35.3 µM] (inactive)
CCn1cc(C(=O)O)c(=O)c2cnc(N3CCCC3)nc21	2.91% [at 6.97 µM] (inactive)
CCn1cc(C(=O)O)c(=O)c2cc(F)c(N3CCNCC3)cc21	0.0861% [at 35.3 µM] (inactive)
Cc1[nH]cnc1CN1CCc2c(c3ccccc3n2C)C1=O	-0.639% [at 35.3 µM] (inactive)
CC(C)(C)NCC(O)COc1cccc2c1C[C@H](O)[C@H](O)C2 (stereo partly drawn)	-1.88% [at 35.3 µM] (inactive)
O=C(Oc1ccccc1C(=O)O)c1ccccc1O	-0.658% [at 35.3 µM] (inactive)
C[n+]1ccccc1/C=N/O	0.11% [at 35.3 µM] (inactive)
CC12CCC(CC1=O)C2(C)C (stereo not drawn)	-4.16% (inactive)
COC(=O)CCc1ccc(OCC(O)CNC(C)C)cc1 (stereo not drawn)	0.151% [at 35.3 µM] (inactive)
NCCCCCC(=O)O	-0.0249% [at 35.3 µM] (inactive)
CCOc1cc(N)c(Cl)cc1C(=O)NCC1CN(Cc2ccc(F)cc2)CCO1 (stereo not drawn)	0.112% [at 35.3 µM] (inactive)
CCCc1nn(C)c2c(=O)[nH]c(-c3cc(S(=O)(=O)N4CCN(C)CC4)ccc3OCC)nc12	2.5% [at 35.3 µM] (inactive)
Cc1ccc(S(=O)(=O)NC(=O)NN2CC3CCCC3C2)cc1 (stereo not drawn)	-1.57% [at 35.3 µM] (inactive)

Tested on: not listed separately
Assay: G protein-coupled receptor (GPCR) small molecule agonists, calcium flux assay: HEK293 wild type cell line counter screen (AID 1920065)
Details: HEK293 WT calcium flux, fluorescence, agonist mode; series mostly up to 57.6 µM; activation: at the top concentration
In short: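 Fluorescence intensity signals activation. After overnight (18 h) culture and a 1 h calcium dye load at 37 C, compounds are added by pin tool and the plate read at 480/540 nm for 3 min in 1 s steps.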

Compound	activation
O=c1[nH]c(=O)n([C@H]2C[C@H](O)[C@@H](CO)O2)cc1I	-0.335% [at 26.5 µM] (inactive)
CC[N+](CC)(CC)CCOc1cccc(OCC[N+](CC)(CC)CC)c1OCC[N+](CC)(CC)CC	1.13% [at 26.5 µM] (inactive)
C[N+]1(C)[C@@H]2CC(OC(=O)[C@H](CO)c3ccccc3)C[C@H]1[C@@H]1O[C@@H]12 (stereo partly drawn)	0.0273% [at 26.5 µM] (inactive)
C[C@@H]1C[C@H]2[C@@H]3CCC4=CC(=O)C=C[C@]4(C)[C@@]3(F)[C@@H](O)C[C@]2(C)[C@H]1C(=O)CO	-0.0279% [at 26.5 µM] (inactive)
C[C@H]1C[C@H]2[C@@H]3CCC4=CC(=O)C=C[C@]4(C)[C@@]3(F)[C@@H](O)C[C@]2(C)[C@@]1(O)C(=O)COP(=O)(O)O	0.651% (inactive)
CCOC(=O)OC(C)OC1=C(C(=O)Nc2ccccn2)N(C)S(=O)(=O)c2ccccc21 (stereo not drawn)	-0.28% [at 26.5 µM] (inactive)
C[N+](C)(C)CC(O)CC(=O)[O-] (stereo not drawn)	-1.09% [at 26.5 µM] (inactive)
Cc1cccc(C)c1OCC(C)N (stereo not drawn)	0.331% [at 26.5 µM] (inactive)
CC1=NS(=O)(=O)c2cc(Cl)ccc2N1	0.122% [at 26.5 µM] (inactive)
CC(C)NCC(O)c1ccc(NS(C)(=O)=O)cc1 (stereo not drawn)	-0.148% (inactive)
CC[C@H]1OC(=O)[C@H](C)[C@@H](O[C@H]2C[C@@](C)(OC)[C@@H](O)[C@H](C)O2)[C@H](C)[C@@H](O[C@@H]2O[C@H](C)C[C@H](N(C)C)[C@H]2O)[C@](C)(OC)C[C@@H](C)C(=O)[C@H](C)[C@@H](O)[C@]1(C)O	-0.113% (inactive)
CC[C@H]1OC(=O)[C@H](C)[C@@H](O[C@H]2C[C@@](C)(OC)[C@@H](O)[C@H](C)O2)[C@H](C)[C@@H](O[C@@H]2O[C@H](C)C[C@H](N(C)C)[C@H]2O)[C@](C)(O)C[C@@H](C)C(=O)[C@H](C)[C@@H](O)[C@]1(C)O	0.0982% [at 26.5 µM] (inactive)
NCCCNCCSP(=O)(O)O	-0.178% [at 5.23 µM] (inactive)
NS(=O)(=O)c1cc2c(cc1Cl)NC(C(Cl)Cl)NS2(=O)=O (stereo not drawn)	0.277% [at 26.5 µM] (inactive)
CCOC(=O)[C@H](CCc1ccccc1)N[C@@H](C)C(=O)N1CCC[C@H]1C(=O)O	-0.0004% [at 26.5 µM] (inactive)
COC(=O)[C@@H]1[C@H]2C[C@H]3c4[nH]c5ccccc5c4CCN3C[C@@H]2CC[C@@H]1O	-0.546% [at 26.5 µM] (inactive)
Oc1cccc(O)c1O	-0.555% (inactive)
COc1cc(C(=O)NC2CCCNC2)cc(OC)c1OC (stereo not drawn)	-0.0945% [at 26.5 µM] (inactive)
CCN[C@@H]1C[C@H](N)[C@@H](OC2OC(CN)=CCC2N)[C@H](O)[C@H]1O[C@H]1OC[C@](C)(O)[C@H](NC)[C@H]1O (stereo partly drawn)	1.44% [at 0.217 µM] (inactive)
O=C(O)CCNC(=O)c1ccccc1	-2.02% [at 26.5 µM] (inactive)

Compound	activation
CN1CCN(C(c2ccccc2)c2ccccc2)CC1	0.743% [at 26.5 µM] (inactive)
CCCN(CCC)C(=O)C(CCC(=O)O)NC(=O)c1ccccc1 (stereo not drawn)	-0.0794% [at 26.5 µM] (inactive)
CNS(=O)(=O)Cc1ccc2[nH]cc(CCN(C)C)c2c1	0.768% [at 26.5 µM] (inactive)
CCN(CC)CCNC(=O)c1cc(S(C)(=O)=O)ccc1OC	0.515% [at 26.5 µM] (inactive)
CCOC(=O)[C@H](CCc1ccccc1)N[C@@H](C)C(=O)N1[C@H](C(=O)O)C[C@@H]2CCC[C@@H]21	0.0696% [at 26.5 µM] (inactive)
Nc1ccc(S(=O)(=O)NC(=O)c2ccccc2)cc1	-0.306% [at 26.5 µM] (inactive)
CN1CCN(c2c(F)cc3c(=O)c(C(=O)O)cn(CCF)c3c2F)CC1	-0.577% [at 26.5 µM] (inactive)
CCn1cc(C(=O)O)c(=O)c2cnc(N3CCCC3)nc21	0.533% [at 5.23 µM] (inactive)
CCn1cc(C(=O)O)c(=O)c2cc(F)c(N3CCNCC3)cc21	-0.187% [at 26.5 µM] (inactive)
Cc1[nH]cnc1CN1CCc2c(c3ccccc3n2C)C1=O	-0.454% [at 26.5 µM] (inactive)
CC(C)(C)NCC(O)COc1cccc2c1C[C@H](O)[C@H](O)C2 (stereo partly drawn)	-0.178% [at 26.5 µM] (inactive)
O=C(Oc1ccccc1C(=O)O)c1ccccc1O	-1.23% [at 26.5 µM] (inactive)
C[n+]1ccccc1/C=N/O	-0.199% [at 26.5 µM] (inactive)
CC12CCC(CC1=O)C2(C)C (stereo not drawn)	-0.0013% (inactive)
COC(=O)CCc1ccc(OCC(O)CNC(C)C)cc1 (stereo not drawn)	0.677% [at 26.5 µM] (inactive)
NCCCCCC(=O)O	-0.226% [at 26.5 µM] (inactive)
CCOc1cc(N)c(Cl)cc1C(=O)NCC1CN(Cc2ccc(F)cc2)CCO1 (stereo not drawn)	-1.55% [at 26.5 µM] (inactive)
CCCc1nn(C)c2c(=O)[nH]c(-c3cc(S(=O)(=O)N4CCN(C)CC4)ccc3OCC)nc12	-0.159% [at 26.5 µM] (inactive)
Cc1ccc(S(=O)(=O)NC(=O)NN2CC3CCCC3C2)cc1 (stereo not drawn)	0.427% [at 26.5 µM] (inactive)
